Screening data from PubChem.
SNCA expr inh: Primary qHTS assay for inhibitors of alpha-synuclein gene (SNCA) expression | HEK-293 SNCA-luciferase knock-in, luminescence, 24 h | Potency, µM (top dose mostly 57.2 µM), most hits filed as inhibitors | 140,000 tested, 0.17% active; note: nearly all actives have a fitted effect of over 45% in size
IP6K1 inhibitor: Primary qHTS assay for small molecule inhibitors of Inositol hexaphosphate kinase 1 (IP6K1). activity change, % (series mostly up to about 58 µM). IP6K1 kinase, ADP-Glo luminescence, 2 h; active compounds read low. 140,000 tested, 0.81% active; in the data active = activity change below about -25%
Target sequence (Q92551 whole entry, looked up): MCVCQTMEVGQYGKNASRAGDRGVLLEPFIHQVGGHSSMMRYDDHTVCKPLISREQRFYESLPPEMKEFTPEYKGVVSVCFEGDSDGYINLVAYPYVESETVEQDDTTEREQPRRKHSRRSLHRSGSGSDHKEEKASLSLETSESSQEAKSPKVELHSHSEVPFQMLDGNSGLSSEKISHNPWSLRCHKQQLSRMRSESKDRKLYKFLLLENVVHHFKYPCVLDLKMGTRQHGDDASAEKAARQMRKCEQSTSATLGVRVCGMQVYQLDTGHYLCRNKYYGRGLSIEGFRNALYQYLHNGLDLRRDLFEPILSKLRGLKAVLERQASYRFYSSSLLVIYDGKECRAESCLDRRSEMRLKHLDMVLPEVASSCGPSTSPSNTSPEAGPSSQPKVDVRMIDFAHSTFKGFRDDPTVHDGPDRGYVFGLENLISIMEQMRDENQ
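ADP-Glo luminescence measures ADP made by human IP6K1 during a 2 h RT reaction with ATP/IP6 (mix at 1.3 mM/130 uM); top library doses 57.5 and 19.1 uM final.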
KDM5B inhibitor: Primary screen for KDM5B Histone Demethylases FDH-coupled qHTS; 220,000 tested, 2.6% active; Lysine-specific demethylase 5B (Homo sapiens), Q9UGL1; KDM5B demethylase, FDH-coupled NADH fluorescence (FDH is formaldehyde dehydrogenase); AID 1347165, 2019; Potency, µM (doses to about 57.7 µM), hits mostly inhibitors; note: nearly all actives have a fitted effect of over 70% in size
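KDM5BΔAP (200 nM final) in 50 mM HEPES pH 7.5, 0.01% Tween-20 was preincubated 10 min at RT with compound over a concentration range. Substrate mix (H3K4me3 12.5 µM, α-KG 25 µM, Fe²⁺, ascorbate, NAD⁺, FDH) was added, and NADH fluorescence change over 30 min gave dose-response curves.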
HEK293 viab: GF-AFC viability counterscreen for inhibitors of alpha-synuclein gene (SNCA) expression | 150,000 tested, 0.12% active | Potency, µM (titrated, usually from 57.1 µM), most hits filed as cytotoxic | AID 1671193, 2021 | HEK-293-SNCA-luc viability, GF-AFC fluorescence, 24 h; note: nearly all actives have a fitted effect of over 30% in size
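HEK-293-SNCA-luc cells (1500/well) plated 24 h, then exposed 24 h to a dilution series; GF-AFC added 30 min at 37C, fluorescence 405/540 nm; normalised to medium-only and DMSO wells, Hill fit.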
Each line names hits and unclear results; the compound was inactive in the other large screens; ! = not active in a repeat. In the library only some 2.8% were active in any assay of this set; here they are far more common. Unless noted, calls come from the whole dose curve; as a rule, active = well fitted curve in the direction sought with a large enough effect; inconclusive = small, poorly fitted or top-dose-only effect, or another doubt; inactive = no such curve, though single readings can be large; an effect the other way counts as inactive or inconclusive.

O=C(NCc1ccc(F)cc1)c1nc(Cc2c[nH]c3ccccc23)no1	none (no result: SNCA expr inh, IP6K1 inhibitor, HEK293 viab)
c1ccc(-c2nc3ccncc3[nH]2)cc1	KDM5B inhibitor inconclusive
COCCCn1c(C)cc(C(=O)N2CCCC(CO)CCNC(=O)CC2)c1C (centres undefined)	none
CC(C)c1ccc(NC(=O)C2CC(=O)Nc3nc(N4CCOCC4)nc(N)c32)cc1 (centres undefined)	none (no result: SNCA expr inh, IP6K1 inhibitor, HEK293 viab)
CN1CC2(CCCN(CC3CC3)C2)c2cc(C(=O)N3CC(O)C3)ccc21 (centres undefined)	KDM5B inhibitor inconclusive
Cc1ccccc1-n1nc(C)c(CCC(=O)NCC(C)C)c1Oc1cccc(F)c1	KDM5B inhibitor 22µM
CCc1ccc(N2CC(c3noc(-c4ccc(OC)nc4OC)n3)CC2=O)cc1 (centres undefined)	KDM5B inhibitor 35µM
O=C(c1cc(-c2ccc(F)cc2)c2nncn2n1)N1CCOCC1	none (no result: KDM5B inhibitor)
CN(C)C[C@@H]1CN(c2ncccn2)C[C@H]1NC(=O)NCCc1ccccc1	KDM5B inhibitor inconclusive
Cn1ncc2c(C(=O)NCCc3ccc(Cl)cc3)cc(-c3cccnc3)nc21	none (no result: KDM5B inhibitor)
COc1ccc(-c2ccc3ncc(Nc4cc(F)cc(N5CCOCC5)c4)n3n2)cc1OC	SNCA expr inh inconclusive, HEK293 viab inconclusive
COCc1nc2nccc(-c3ccc(OC)cc3)n2n1	none
Cc1ccc(C(=O)N2CCC(N3C(=O)c4c(c(C)nn4-c4ccccc4)C3C(C)C)C2)cc1 (centres undefined)	none (no result: SNCA expr inh, KDM5B inhibitor, HEK293 viab)
C[C@H](C(=O)N1CCCC1)[C@@H]1CC[C@@]2(C)Cc3sc(-c4ccsc4)nc3[C@@H](C)[C@@H]2[C@H]1O	SNCA expr inh 5.6µM, KDM5B inhibitor inconclusive
COc1ccccc1-c1ccnc(N[C@H]2CO[C@H]3[C@@H]2OC[C@@H]3NC(=O)N2CCOCC2)n1	KDM5B inhibitor 25.1µM
Cc1ccc(-c2cc3c(=O)n(CCNC(=O)c4ccccc4F)ccn3n2)cc1C	KDM5B inhibitor 20µM
CSc1ccc(/C=C2\COc3ccccc3C2=O)cc1	none (no result: SNCA expr inh, IP6K1 inhibitor, HEK293 viab)
O=C(O)c1cc2cn(C3CCCC3)cc2s1	KDM5B inhibitor 16µM
O=C(NCC1Cn2cccc2CN1Cc1ccccc1)NC1CCCCC1 (centres undefined)	KDM5B inhibitor 28µM
Cc1ccc(C(=O)N[C@H]2CO[C@H]3[C@@H]2OC[C@@H]3Nc2nccc(-c3ccc4c(c3)OCO4)n2)cc1	KDM5B inhibitor 28µM
CC(C)n1nc(OC(C)(C)C(=O)Nc2cccnc2)c2cc(CN3CCOCC3)ccc21	KDM5B inhibitor inconclusive
COc1cc(-c2ccc(C(F)(F)F)cn2)cc2c1OCCNC2	KDM5B inhibitor 25.1µM
COc1cc(N2CCC(N(C)C)CC2)ccc1Nc1ncc(Cl)c(Nc2ccccc2P(C)(C)=O)n1	SNCA expr inh 8.5µM, HEK293 viab inconclusive (no result: KDM5B inhibitor)
COc1ccccc1-c1ncc2c(n1)OCCN(Cc1ccc(F)cc1F)C2=O	KDM5B inhibitor 35µM
COc1ccc(CC(=O)Nc2ccc3n(c2=O)C[C@H]2C[C@@H]3CN(C(=O)Nc3ccc(OC)cc3)C2)cc1	none
COc1cccc(N2CCN(c3nc(C(=O)NCc4ccncc4)cs3)CC2)c1	KDM5B inhibitor inconclusive
COc1ccc2c(c1)CCN=C2C[C@H]1CN(C(=O)CC(C)(C)C)CC[C@H]1CC(=O)O	KDM5B inhibitor 28µM
Cc1ccc(C)c(-n2nc(-c3c(C)nc4scc(CC(=O)NCc5ccco5)n4c3=O)cc2C)c1	SNCA expr inh inconclusive, KDM5B inhibitor 20µM, HEK293 viab 8.9µM
COCCNC(=O)c1ccc2c(c1)N(C)C(CC(=O)NCC(F)(F)F)CO2 (centres undefined)	KDM5B inhibitor 20µM
CC1(C(=O)NCc2ccccc2)CN(Cc2ccccc2)Cc2ccc(N3CCOCC3)nc21 (centres undefined)	KDM5B inhibitor 22.4µM
Cc1cnn(CC(=O)N2CCC3(CC2)CN(c2ncccn2)CC3CO)c1 (centres undefined)	KDM5B inhibitor 35µM
COc1ccc(Cl)cc1-c1ccc2c(c1)C(=O)N1CCN(C(=O)CO)C[C@@H]1C(=O)N2	SNCA expr inh inconclusive, KDM5B inhibitor 35µM
CC1CCCC(C)N1C(=O)c1ccc2nc(-c3ccncc3)oc2c1 (centres undefined)	none (no result: KDM5B inhibitor)
CCC1Oc2ccc(NC(=O)c3ccccc3OC(C)=O)cc2CN(Cc2ccccc2F)C1=O (centres undefined)	KDM5B inhibitor 25µM
Cc1c(-c2ccc(F)cc2)[nH]c2ccc(CNC(=O)c3n[nH]c4c3CCCC4)cc12	KDM5B inhibitor 10µM, HEK293 viab inconclusive
CCC1CCCCN1CCNC(=O)CCc1cc2ccccc2[nH]c1=O (centres undefined)	KDM5B inhibitor inconclusive
COc1ccccc1C(=O)N1CCN(c2ccnc3ccnn23)CC1	none (no result: KDM5B inhibitor)
Cc1nn(-c2ccccc2)c2c1C(C)N(C1CCN(C(=O)c3ccc(Cl)cc3)C1)C2=O (centres undefined)	none (no result: SNCA expr inh, KDM5B inhibitor, HEK293 viab)
O=C(O)c1ccc(-c2nc3ccncc3[nH]2)cc1	SNCA expr inh inconclusive, KDM5B inhibitor inconclusive, HEK293 viab inconclusive
COc1ccc2[nH]c(=O)c(CCC(=O)NCCCN3CCCCC3C)cc2c1 (centres undefined)	KDM5B inhibitor 28.2µM
CN1Cc2ccc(Nc3ccccc3)nc2C(C)(C(=O)NCc2ccc3c(c2)OCO3)C1 (centres undefined)	KDM5B inhibitor 39.8µM
Cc1ccc(NC(=O)c2ccc(Cn3ccn4nc5c(c4c3=O)CCCC5)cc2)cc1C	KDM5B inhibitor 25µM
COCCn1ccc2c(C3=CCOCC3)nc(-c3ccc4cn[nH]c4c3)cc21	KDM5B inhibitor 40µM
O=C(CC1CCCCN(Cc2ccccc2)C1=O)NCc1ccc(F)cc1F (centres undefined)	none (no result: KDM5B inhibitor)
COCC(=O)N1CC(N2C(=O)c3c(c(C)nn3-c3ccccc3)C2C2CC2)C1 (centres undefined)	none (no result: SNCA expr inh, KDM5B inhibitor, HEK293 viab)
CNC(=O)c1noc(CNC(=O)C(c2cccc(F)c2)N(C)C)n1 (centres undefined)	none
O=S(=O)(NC[C@H]1Cn2c(-c3ccc(F)cc3)cnc2CO1)c1ccc(Cl)cc1	SNCA expr inh inconclusive
OCC1CN(c2ncccn2)CC12CCN(Cc1cccc(Cl)c1F)CC2 (centres undefined)	KDM5B inhibitor inconclusive
CNC(=O)[C@@H]1CN(C(=O)c2cc3cc(OC)ccc3[nH]2)C[C@H]1CO	KDM5B inhibitor 22µM
COCc1nc2nc(-c3ccccc3)c(-c3ccc(N4CCN(C)CC4)nc3)cc2n1C	KDM5B inhibitor 35µM
CN(C)CCCNC(=O)c1ccc2c(c1)N(S(C)(=O)=O)CC2	KDM5B inhibitor inconclusive
COc1ccc(N(Cc2cc3cc(OC)ccc3[nH]c2=O)C(=O)c2cccc(Cl)c2)cc1	none
CC(Cl)C(=O)NC(=O)Nc1ccccc1 (centres undefined)	none (no result: SNCA expr inh, IP6K1 inhibitor, HEK293 viab)
Cc1cccc(CN2CCNc3cnc(-c4ccccc4)cc3C2)c1	KDM5B inhibitor 35µM
Cc1ccc(Cl)cc1NC(=O)CN1CCC2(CC1)OCCO2	none (no result: SNCA expr inh, IP6K1 inhibitor, HEK293 viab)
COc1ccc(NC(=O)CCS(=O)(=O)c2ccc3c(c2)OCCO3)cc1Cl	none (no result: SNCA expr inh, IP6K1 inhibitor, HEK293 viab)
Fc1ccc(CCNc2cc(Cl)nc3ccnn23)cc1	none
CC(C)(C)OC(=O)N1CC(Nc2ccc(O)cc2)C1	SNCA expr inh inconclusive, KDM5B inhibitor 8.9µM!, HEK293 viab inconclusive
O=C(NCc1cnccn1)c1nc(-c2ccccc2)cc2[nH]ccc12	none
COCCNc1nc2c(S(=O)(=O)c3ccc(C(C)C)cc3)nnn2c2ccccc12	KDM5B inhibitor inconclusive
CCCc1noc(-c2ccn3c(CNC(=O)C(C)Oc4ccccc4)nnc3c2)n1 (centres undefined)	KDM5B inhibitor 25.1µM
Cc1noc(C)c1-c1cc(-c2ccccc2C(F)(F)F)cn2cncc12	KDM5B inhibitor 40µM
